Data taken from PubChem BioAssay (EPA / NIEHS).
Inconclusive results are not listed. Calls of active or inactive are those of the source. How the source made its calls: active means hit-call score of the fitted dose curve at least 0.9, where 1 is the maximum; inconclusive means response in the unintended direction; inactive means score below 0.9.

target: human RAR-related Orphan Receptor gamma (RORg), RORC (gene 6097) (UniProt P51449); assay: ATG_RORg_TRANS: Attagene TRANS-FACTORIAL HepG2 Assay for human RAR-related Orphan Receptor gamma (RORg) (AID 2283011);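 on AC50: potency for induction of reporter transcripts above DMSO so activators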
Sequence (P51449 whole entry, looked up, the tested form may be a part): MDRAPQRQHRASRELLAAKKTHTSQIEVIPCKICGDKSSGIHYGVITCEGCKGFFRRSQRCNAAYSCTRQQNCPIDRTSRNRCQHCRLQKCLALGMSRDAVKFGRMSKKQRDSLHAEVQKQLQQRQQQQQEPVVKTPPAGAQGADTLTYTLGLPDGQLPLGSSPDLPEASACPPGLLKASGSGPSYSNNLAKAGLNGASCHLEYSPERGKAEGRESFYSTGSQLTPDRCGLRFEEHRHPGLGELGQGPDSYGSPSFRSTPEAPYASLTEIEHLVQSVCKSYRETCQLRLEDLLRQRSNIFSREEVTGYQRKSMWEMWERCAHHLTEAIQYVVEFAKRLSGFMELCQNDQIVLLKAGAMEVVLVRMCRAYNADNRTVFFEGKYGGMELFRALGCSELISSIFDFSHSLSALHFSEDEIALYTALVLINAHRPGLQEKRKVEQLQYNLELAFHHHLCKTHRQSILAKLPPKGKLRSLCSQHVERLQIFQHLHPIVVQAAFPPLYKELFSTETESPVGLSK
Method in brief: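 Chimeric RORg-Gal4 transactivation in transfected HepG2; 24 h exposure; RT-PCR/capillary electrophoresis readout of reporter mRNA, DMSO baseline.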

Q: `FC(F)(F)C(F)(F)C(F)(F)CI` was tested. Which outcome did it give?
A: inactive

Q: `O=C(O)C(F)(F)C(F)(F)C(F)(F)C(F)(F)C(F)(F)C(F)(F)C(F)(F)C(F)(F)C(F)(F)C(F)(F)C(F)(F)C(F)(F)C(F)(F)F` was tested. Which outcome did it give?
A: inactive

Q: Which outcome does the source give for `O=C(O)C(F)(F)C(F)(F)C(F)(F)C(F)(F)C(F)(F)C(F)(F)C(F)(F)C(F)(F)C(F)(F)C(F)(F)C(F)(F)C(F)(F)F` here?
A: inactive

Q: For `CC(C)(C)C(=O)CC(=O)C(F)(F)C(F)(F)C(F)(F)F`, which outcome is on record?
A: inactive

Q: How did the outcome turn out when `FC(F)(F)C(F)(F)C(F)(F)C(F)(F)C(F)(F)C(F)(F)CC1CO1` (configuration not stated) was run?
A: inactive

Q: How did the AC50 turn out when `O=C(O)C(F)(F)C(F)(F)C(F)(F)C(F)(F)C(F)(F)C(F)(F)C(F)(F)C(F)(F)C(F)(F)C(F)F` was run?
A: 50 µM (active)

Q: With `O=C(O)C(F)(OC(F)(F)C(F)(OC(F)(F)C(F)(OC(F)(F)C(F)(F)C(F)(F)F)C(F)(F)F)C(F)(F)F)C(F)(F)F` (configuration not stated) as the molecule, how does the outcome read?
A: inactive

Q: With `FC(F)(F)C(F)(F)C(F)(F)C(F)(F)C(F)(F)CCI` as the molecule, how does the outcome read?
A: inactive

target: Retinoic acid receptor RXR-alpha (Homo sapiens) (UniProt P19793); assay: ATG_RXRa_TRANS: Attagene TRANS-FACTORIAL HepG2 Assay for human Retinoid X Receptor alpha (RXRa) (AID 2283012)
Sequence (P19793 whole entry, looked up, the tested form may be a part): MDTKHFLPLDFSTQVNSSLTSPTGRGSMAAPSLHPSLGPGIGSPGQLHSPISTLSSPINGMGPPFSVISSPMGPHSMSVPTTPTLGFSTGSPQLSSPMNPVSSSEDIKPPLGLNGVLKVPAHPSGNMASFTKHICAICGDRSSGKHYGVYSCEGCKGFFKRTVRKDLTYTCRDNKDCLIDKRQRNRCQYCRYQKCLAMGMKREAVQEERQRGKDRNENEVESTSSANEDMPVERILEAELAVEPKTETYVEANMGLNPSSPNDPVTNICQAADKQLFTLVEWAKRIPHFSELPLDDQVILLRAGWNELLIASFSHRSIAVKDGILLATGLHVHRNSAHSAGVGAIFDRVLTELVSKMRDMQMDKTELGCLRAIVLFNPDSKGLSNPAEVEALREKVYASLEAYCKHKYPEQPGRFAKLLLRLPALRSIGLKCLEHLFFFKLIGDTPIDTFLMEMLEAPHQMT
Method in brief: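 TRANS format reporting activity of exogenous RXRa-Gal4 chimera in transiently transfected HepG2, 24 h exposure. Reporter transcripts quantified by RT-PCR with capillary electrophoresis, with gain of signal scored relative to DMSO.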

Q: With `OCC(F)(F)C(F)(F)C(F)(F)C(F)F` as the molecule, how does the outcome read?
A: inactive

Q: How did the outcome turn out when `Cc1ccc(S(=O)(=O)NCl)cc1` was run?
A: inactive

Q: For `CC/C=C\CCOC(=O)c1ccccc1`, which outcome is on record?
A: inactive

Q: With `CCN(Cc1cccc(S(=O)(=O)O)c1)c1ccc(C(=C2C=CC(=[N+](CC)Cc3cccc(S(=O)(=O)O)c3)C=C2)c2ccc(O)cc2S(=O)(=O)[O-])cc1` as the molecule, how does the outcome read?
A: inactive

Q: How did the outcome turn out when `Oc1ccc(Nc2ccccc2)cc1` was run?
A: inactive

Q: `Nc1cc(Cl)c(N)c(Cl)c1` was tested. Which outcome did it give?
A: inactive

Q: `CC(C)OC(=O)c1ccccc1C(=O)OC(C)C` was tested. Which outcome did it give?
A: inactive

Q: How did the outcome turn out when `O=S(=O)(O)C(F)(F)C(F)(F)C(F)(F)C(F)(F)C(F)(F)C(F)(F)C(F)(F)F` was run?
A: inactive

Q: `O=C(O)C(F)(F)C(F)(F)C(F)(F)C(F)(F)F` was tested. Which outcome did it give?
A: inactive

Q: With `O=C(O)C(F)(F)C(F)(F)C(F)(F)F` as the molecule, how does the outcome read?
A: inactive

Q: For `C1COCCN1`, which outcome is on record?
A: inactive

Q: With `C=CC(F)(F)C(F)(F)C(F)(F)C(F)(F)C(F)(F)C(F)(F)C(F)(F)C(F)(F)C=C` as the molecule, how does the outcome read?
A: inactive

Q: With `CC(C)(C)c1ccc(OC2CCCCC2O)cc1` (configuration not stated) as the molecule, how does the AC50 read?
A: 26.2 µM (active)

Q: With `N=C(N)C(F)(F)C(F)(F)C(F)(F)C(F)(F)C(F)(F)C(F)(F)C(F)(F)F` as the molecule, how does the outcome read?
A: inactive

Q: How did the outcome turn out when `O=C(O)C(F)(F)C(F)(F)C(F)(F)C(F)(F)C(F)(F)C(F)(F)C(F)(F)C(F)(F)Cl` was run?
A: inactive

Q: For `COC(OC(C)=O)c1ccccc1` (configuration not stated), which outcome is on record?
A: inactive

Q: Which outcome does the source give for `O=P(O)(O)OCCC(F)(F)C(F)(F)C(F)(F)C(F)(F)C(F)(F)C(F)(F)F` here?
A: inactive

Q: How did the outcome turn out when `Cc1cc(C)cc(O)c1` was run?
A: inactive

Q: How did the outcome turn out when `[Co]` was run?
A: inactive

Q: How did the outcome turn out when `CCCCCCCCCCCCCCCC[N+](C)(C)Cc1ccccc1` was run?
A: inactive

Q: For `O=C(O)C(F)(F)C(F)(F)C(F)(F)C(F)(F)C(F)(F)C(F)(F)C(F)(F)C(F)(F)C(F)(F)C(F)(F)C(F)(F)C(F)(F)C(F)(F)F`, which outcome is on record?
A: inactive

Q: For `O=C(O)C(F)(F)C(F)(F)C(F)(F)C(F)(F)C(F)(F)C(F)(F)C(F)(F)C(F)(F)C(F)(F)C(F)(F)C(F)(F)C(F)(F)F`, which outcome is on record?
A: inactive

Q: `FC(F)(F)C(F)(F)C(F)(F)C(F)(F)C(F)(F)C(F)(F)CC1CO1` (configuration not stated) was tested. Which outcome did it give?
A: inactive

Q: For `O=C(O)C(F)(OC(F)(F)C(F)(OC(F)(F)C(F)(OC(F)(F)C(F)(F)C(F)(F)F)C(F)(F)F)C(F)(F)F)C(F)(F)F` (configuration not stated), which outcome is on record?
A: inactive

Q: For `c1ccc(-c2ccccc2-c2ccccc2)cc1`, which outcome is on record?
A: inactive

Q: Which outcome does the source give for `FC(F)(F)C(F)(F)C(F)(F)C(F)(F)C(F)(F)CCI` here?
A: inactive

target: human Retinoid X Receptor beta (RXRb), RXRB (gene 6257) (UniProt P28702); assay: ATG_RXRb_TRANS: Attagene TRANS-FACTORIAL HepG2 Assay for human Retinoid X Receptor beta (RXRb) (AID 2283013)
Sequence (P28702 whole entry, looked up, the tested form may be a part): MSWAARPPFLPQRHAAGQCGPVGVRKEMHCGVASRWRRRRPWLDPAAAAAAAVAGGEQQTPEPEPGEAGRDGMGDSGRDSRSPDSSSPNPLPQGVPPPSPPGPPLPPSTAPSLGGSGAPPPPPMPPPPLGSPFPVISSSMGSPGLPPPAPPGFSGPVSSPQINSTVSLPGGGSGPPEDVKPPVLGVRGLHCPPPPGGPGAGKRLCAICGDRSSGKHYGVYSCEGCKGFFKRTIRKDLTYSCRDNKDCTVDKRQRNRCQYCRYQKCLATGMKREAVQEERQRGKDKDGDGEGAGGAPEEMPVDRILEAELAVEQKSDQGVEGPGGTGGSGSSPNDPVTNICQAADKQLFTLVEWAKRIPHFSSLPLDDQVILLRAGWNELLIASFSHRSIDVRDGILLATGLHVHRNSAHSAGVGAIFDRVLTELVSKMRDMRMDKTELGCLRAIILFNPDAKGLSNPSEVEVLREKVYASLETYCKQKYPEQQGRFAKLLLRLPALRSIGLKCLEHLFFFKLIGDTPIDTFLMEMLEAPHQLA
Method in brief: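 Readout is reporter transcript induction after 24 h dosing. It is measured by RT-PCR of total RNA followed by fluorescent capillary electrophoresis. HepG2 liver cells carry transfected multiple reporter units driven by an exogenous RXRb-Gal4 fusion; activity is relative to DMSO.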

Q: `CC/C=C\CCOC(=O)c1ccccc1` was tested. Which outcome did it give?
A: inactive

Q: How did the outcome turn out when `CCN(Cc1cccc(S(=O)(=O)O)c1)c1ccc(C(=C2C=CC(=[N+](CC)Cc3cccc(S(=O)(=O)O)c3)C=C2)c2ccc(O)cc2S(=O)(=O)[O-])cc1` was run?
A: inactive

Q: With `Oc1ccc(Nc2ccccc2)cc1` as the molecule, how does the outcome read?
A: inactive

Q: With `CC(C)OC(=O)c1ccccc1C(=O)OC(C)C` as the molecule, how does the AC50 read?
A: 18.9 µM (active)

Q: With `O=C(O)C(F)(F)C(F)(F)C(F)(F)C(F)(F)F` as the molecule, how does the outcome read?
A: inactive

Q: Which outcome does the source give for `Cc1cc(C)cc(O)c1` here?
A: inactive

Q: With `[Co]` as the molecule, how does the outcome read?
A: inactive

Q: `FC(F)(F)C(F)(F)C(F)(F)CI` was tested. Which outcome did it give?
A: inactive

Q: Which outcome does the source give for `O=C(O)C(F)(F)C(F)(F)C(F)(F)C(F)(F)C(F)(F)C(F)(F)C(F)(F)C(F)(F)C(F)(F)C(F)(F)C(F)(F)C(F)(F)F` here?
A: inactive

Q: `CC(C)(C)C(=O)CC(=O)C(F)(F)C(F)(F)C(F)(F)F` was tested. Which outcome did it give?
A: inactive

Q: For `c1ccc(-c2ccccc2-c2ccccc2)cc1`, which AC50 is on record?
A: 12.7 µM (active)

target: human Thyroid Receptor alpha (THRa1), THRA (gene 7067) (UniProt P10827); assay: ATG_THRa1_TRANS: Attagene TRANS-FACTORIAL HepG2 Assay for human Thyroid Receptor alpha (THRa1) (AID 2283014)
Sequence (P10827 whole entry, looked up, the tested form may be a part): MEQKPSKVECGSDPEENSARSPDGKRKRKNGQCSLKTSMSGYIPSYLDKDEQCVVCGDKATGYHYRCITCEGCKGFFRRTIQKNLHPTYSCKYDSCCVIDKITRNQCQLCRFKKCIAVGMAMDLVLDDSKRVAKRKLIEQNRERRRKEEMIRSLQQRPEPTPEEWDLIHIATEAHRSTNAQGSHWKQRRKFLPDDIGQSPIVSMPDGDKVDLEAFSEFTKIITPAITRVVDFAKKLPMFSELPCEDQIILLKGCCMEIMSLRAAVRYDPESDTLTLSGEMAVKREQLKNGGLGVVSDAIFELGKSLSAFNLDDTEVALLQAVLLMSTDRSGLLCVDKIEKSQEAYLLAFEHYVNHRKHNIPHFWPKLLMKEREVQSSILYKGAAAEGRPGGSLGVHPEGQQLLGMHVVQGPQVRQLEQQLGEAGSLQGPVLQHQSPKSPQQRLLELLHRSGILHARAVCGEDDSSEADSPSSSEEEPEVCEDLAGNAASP
Method in brief: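 Measured here is mRNA from a GAL4-UAS reporter in transfected HepG2 cells carrying a Gal4-fused receptor, 24 h post-dose. DMSO served as negative control and baseline.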

Q: With `Cc1ccc(S(=O)(=O)NCl)cc1` as the molecule, how does the outcome read?
A: inactive

Q: Which outcome does the source give for `Oc1ccc(Nc2ccccc2)cc1` here?
A: inactive

Q: With `Nc1cc(Cl)c(N)c(Cl)c1` as the molecule, how does the outcome read?
A: inactive

Q: With `Cc1cccc(N(C)C)c1` as the molecule, how does the outcome read?
A: inactive

Q: With `O=C(O)C(F)(F)C(F)(F)OC(F)(F)F` as the molecule, how does the outcome read?
A: inactive

Q: Which outcome does the source give for `O=C(O)C(F)(F)C(F)(F)C(F)(F)F` here?
A: inactive

Q: `C1COCCN1` was tested. Which outcome did it give?
A: inactive

Q: Which AC50 does the source give for `CC(=O)Nc1ccc(N=Nc2cc(C)ccc2O)cc1` here?
A: 47.6 µM (active)

Q: `CC(C)(C)c1ccc(OC2CCCCC2O)cc1` (configuration not stated) was tested. Which outcome did it give?
A: inactive

Q: How did the outcome turn out when `O=C(O)C(F)(F)C(F)(F)C(F)(F)C(F)(F)C(F)(F)C(F)(F)C(F)(F)C(F)(F)Cl` was run?
A: inactive

Q: With `COC(OC(C)=O)c1ccccc1` (configuration not stated) as the molecule, how does the outcome read?
A: inactive

Q: Which outcome does the source give for `O=P(O)(O)OCCC(F)(F)C(F)(F)C(F)(F)C(F)(F)C(F)(F)C(F)(F)F` here?
A: inactive

Q: Which outcome does the source give for `CCCCCCCOC(=O)c1ccccc1C(=O)OCCCCCCC` here?
A: inactive

Q: How did the outcome turn out when `Cc1cc(C)cc(O)c1` was run?
A: inactive

Q: Which outcome does the source give for `[Co]` here?
A: inactive

Q: How did the outcome turn out when `CCCCCCCCCCCCCCCC[N+](C)(C)Cc1ccccc1` was run?
A: inactive

Q: `FC(F)(F)C(F)(F)C(F)(F)CI` was tested. Which outcome did it give?
A: inactive

Q: How did the outcome turn out when `O=C(O)C(F)(F)C(F)(F)C(F)(F)C(F)(F)C(F)(F)C(F)(F)C(F)(F)C(F)(F)C(F)(F)C(F)(F)C(F)(F)C(F)(F)C(F)(F)F` was run?
A: inactive

Q: With `O=C(O)C(F)(F)C(F)(F)C(F)(F)C(F)(F)C(F)(F)C(F)(F)C(F)(F)C(F)(F)C(F)(F)C(F)(F)C(F)(F)C(F)(F)F` as the molecule, how does the outcome read?
A: inactive

Q: For `FC(F)(F)C(F)(F)C(F)(F)C(F)(F)C(F)(F)C(F)(F)CC1CO1` (configuration not stated), which outcome is on record?
A: inactive

Q: Which outcome does the source give for `O=C(O)C(F)(F)C(F)(F)C(F)(F)C(F)(F)C(F)(F)C(F)(F)C(F)(F)C(F)(F)C(F)(F)C(F)F` here?
A: inactive

Q: For `FC(F)(F)C(F)(F)C(F)(F)C(F)(F)C(F)(F)CCI`, which outcome is on record?
A: inactive
